Out of some 330,000 compounds screened, about 4,900 (1.5%) were called active. The sample holds actives, similar compounds and a random draw of the others, so the mix is not that of the screen.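 Rule for the calls: active = inhibition above the mean inhibition across the screen plus 3 SD (cut at about 25% in these data); inactive = the rest.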

The record followed here is PubChem BioAssay AID463082 (The Scripps Research Institute Molecular Screening Center, 2010).

In the assay the target is Platelet-activating factor acetylhydrolase (Homo sapiens) (UniProt Q13093). Kind of assay: inhibition of plasma PAF acetylhydrolase – biochemical, fluorescence polarization, human, primary screen (AID 463082).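 Note: inhibitors block binding of the rhodamine activity-based probe so polarization drops; 0% = enzyme with DMSO and 100% = wells lacking pPAFAH.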 To be noted: recombinant pPAFAH, FP-rhodamine probe fluorescence polarization; at 3.39 µM; hits give high values. (In general: Fluorescence polarisation rises when a labelled molecule tumbles more slowly, as on binding a larger partner.)
Chain of Platelet-activating factor acetylhydrolase (Homo sapiens) (Q13093 whole entry, looked up): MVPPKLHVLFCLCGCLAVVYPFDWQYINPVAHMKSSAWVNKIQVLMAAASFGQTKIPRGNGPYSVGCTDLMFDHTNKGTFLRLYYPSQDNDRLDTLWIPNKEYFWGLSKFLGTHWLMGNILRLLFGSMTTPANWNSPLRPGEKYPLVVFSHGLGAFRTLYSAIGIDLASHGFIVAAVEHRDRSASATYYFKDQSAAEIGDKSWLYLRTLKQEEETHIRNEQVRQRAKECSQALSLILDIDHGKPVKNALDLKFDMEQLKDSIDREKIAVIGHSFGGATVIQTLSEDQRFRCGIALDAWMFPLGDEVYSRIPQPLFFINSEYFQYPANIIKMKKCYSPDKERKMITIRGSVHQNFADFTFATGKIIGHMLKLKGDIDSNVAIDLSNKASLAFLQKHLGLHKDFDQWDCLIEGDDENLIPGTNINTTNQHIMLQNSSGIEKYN
The term inhibition denotes the change of the read-out against control, counted positive when it falls. `Cc1ccc(S(=O)Cc2ccc(C(=O)N3CCN(C4CCCCC4)CC3)o2)cc1` (stereo not drawn): the inhibition is 4.39% (inactive).

Turning to `CN(C)C(=O)c1nc2ccc(Cl)cn2c1CNCc1cccc(OC(F)(F)F)c1`, the inhibition was 27.7% (active).

On to `O=C(Nc1cc(C(F)(F)F)ccc1Cl)c1cc2nc3c(c(C(F)(F)F)n2n1)CCCC3`, for which the inhibition is 8.15% (inactive).

`CN(C)S(=O)(=O)c1ccc(N2CCCC2)c(C(=O)NCc2ccccc2)c1`: the inhibition was 27.1% (active).

For the compound `Cc1ccc(C)c(NC(=S)NNC(=S)Nc2ccc(C(C)C)cc2)c1`, the inhibition was 22.5% (inactive).

For `CC(=O)c1ccc(NC(=O)CCc2nnc3ccc(NCc4ccco4)nn23)cc1`, the inhibition is -0.96% (inactive).

Turning to `COc1ccc(/C=C2/S/C(=N/N=C3\CC4CCC3(C)C4(C)C)NC2=O)cc1` (stereo not drawn), the inhibition was 5.69% (inactive).

On to `COc1ccc(C)cc1-n1nnnc1SCc1nc2ccccc2c(=O)[nH]1`, for which the inhibition is -13.6% (inactive).

As for `Cc1ccc(NC(=O)N2CCC(c3nc4c(nnn4Cc4c(F)cccc4Cl)c(=O)[nH]3)CC2)cc1`, the inhibition is 27.7% (active).

As for `O=C(NCc1cccc(Cl)c1)C1CCN(c2nnc(N3CCCC3=O)s2)CC1`, the inhibition was 3.53% (inactive).

For `Cc1ccsc1C(=O)NNC(=O)COc1ccc(Br)cc1`, the inhibition is 5.73% (inactive).

For `Cc1cccc(NC(=S)NCCc2ccc(F)cc2)c1C`, the inhibition is 3.05% (inactive).

Turning to `COc1cccc(CNC(=O)C2CCCN(S(=O)(=O)N3CC(C)CC(C)C3)C2)c1` (stereo not drawn), the inhibition is 2.82% (inactive).

As to `CCN(C(=O)c1cc([N+](=O)[O-])ccc1NCc1cccnc1)c1ccccc1`, the inhibition was -0.13% (inactive).

Consider `O=[N+]([O-])c1cc(Cl)cc(/C=N/NC(=S)Nc2cc(S(=O)(=O)N3CCOCC3)ccc2Cl)c1O`, for which the inhibition was 36.5% (active).

On to `CC(C)(C)NC(=O)NC(=O)COC(=O)CCC1CCCCC1`, for which the inhibition is 29.9% (active).

In the case of `CCn1c(SCC(=O)Nc2sc(C)c(C)c2C#N)nnc1C1CC1`, the inhibition is 1.95% (inactive).

On to `COCCn1c(SC(C)C(=O)NC2CC2)nnc1-c1cccc(C)c1` (stereo not drawn), for which the inhibition is -1.49% (inactive).

In the case of `CCOC(=O)N/N=C/c1cn(Cc2ccccc2Cl)c2ccccc12`, the inhibition was 30.1% (active).

`COc1cc(CCC(=O)Nc2ccncc2Cl)cc(OC)c1OC`: the inhibition is 3.7% (inactive).

As to `CCn1cc(C(=O)NCCC(=O)NCCO)c(=O)c2cc3c(cc21)OCO3`, the inhibition is 4.78% (inactive).

For the compound `C=CCNC(=O)C1CC2c3ccccc3C1c1ccccc12` (stereo not drawn), the inhibition is 3.92% (inactive).

In the case of `CC(=O)N1CCc2cc(Br)cc(S(=O)(=O)CCC(=O)Nc3c(C)n(C)n(-c4ccccc4)c3=O)c21`, the inhibition is 7.96% (inactive).

Turning to `CCOC(=O)c1c(C)oc2ccc(OCC(=O)N(CC)CC)cc12`, the inhibition was -9.45% (inactive).

On to `O=C(OCC1O[C@@H](OC(=O)c2cc(O)c(O)c(O)c2)[C@@H](OC(=O)c2cc(O)c(O)c(O)c2)[C@@H](OC(=O)c2cc(O)c(O)c(O)c2)[C@@H]1OC(=O)c1cc(O)c(O)c(O)c1)c1cc(O)c(O)c(O)c1` (stereo partly drawn), for which the inhibition was 73% (active).

With `CC(C)N(C(=O)[C@H]1C[C@H](CC(=O)NCCC2=CCCCC2)C(=O)N2CCc3c([nH]c4cc(CCC(=O)N(C)C)ccc34)[C@]12C)C(C)C`, the inhibition was 16.4% (inactive).

As for `CC(Oc1ccccc1)C(=O)Nc1oc(-c2ccco2)c(-c2ccco2)c1C#N` (stereo not drawn), the inhibition is 28.7% (active).

For the compound `Cc1cc(/C=N/Nc2ccc([N+](=O)[O-])cn2)c(C)n1-c1cccc(C(=O)O)c1`, the inhibition was 66.3% (active).

For `N#CC(Cc1cc2ccccc2n1S(=O)(=O)c1ccccc1)OCc1ccccc1` (stereo not drawn), the inhibition is 3.57% (inactive).

Take `CCCCN1C(=O)CCC(C(=O)O)C1c1ccc(OC)cc1` (stereo not drawn): the inhibition was 2.74% (inactive).

For `COC(=O)CCCC1=CC2=CC(=O)C(C)(OC(=O)c3cccs3)C(=O)C2=CN1c1cccc(C#N)c1` (stereo not drawn), the inhibition is 7.86% (inactive).

Regarding `COc1cc(CNC2CCCC2)c(Br)cc1OCc1ccccc1`, the inhibition was 1.42% (inactive).

In the case of `COc1ccccc1C(=O)Nc1ccc(Nc2ccccc2)cc1`, the inhibition was 2.35% (inactive).

`CN(C)C(=O)CCc1ccc2c3c([nH]c2c1)[C@]1(C)[C@@H](C(=O)N2CCCCC2)C[C@H](CC(=O)NCCC2=CCCCC2)C(=O)N1CC3`: the inhibition was 9.04% (inactive).

As to `CCC(=O)NC(=Nc1nc2ccccc2s1)NC(=O)CC`, the inhibition is 1.11% (inactive).

Turning to `CCSCc1nc(N)nc(NCCc2ccccc2)n1`, the inhibition is 5.83% (inactive).

With `COc1cc([N+](=O)[O-])ccc1NC(=O)COC(=O)CCOc1ccc(C)cc1`, the inhibition was 6.88% (inactive).

Regarding `Cc1cc(NC(=O)c2ccccc2C)no1`, the inhibition is 2.84% (inactive).

On to `CC/C(=N\NC(=O)c1ccccc1Cl)c1ccc(Br)s1`, for which the inhibition is 2.32% (inactive).

Consider `CC1C(=O)Nc2ccc(S(=O)(=O)N3CCN(c4ccccc4F)CC3)cc2NC1=O` (stereo not drawn), for which the inhibition is 7.62% (inactive).

Turning to `CC(Nc1nc(C(F)(F)F)nc2ccccc12)c1cccs1` (stereo not drawn), the inhibition is 28.4% (active).

Consider `CN(C)[C@@H]1C(=O)C(C(N)=O)=C(O)[C@@]2(O)C(=O)C3=C(O)c4c(O)ccc(Cl)c4[C@@H](O)[C@H]3C[C@@H]12`, for which the inhibition is 49.4% (active).

In the case of `Cc1ccccc1CN1C[C@@H]2C[C@@H](c3cn(C)nc3-c3ccccc3)N3CCC[C@@]23C1=O`, the inhibition was 8.05% (inactive).

As to `Cc1cccc(C)c1Nc1nnc(SCC(=O)Nc2sccc2C#N)s1`, the inhibition is 27.6% (active).

As to `O=C(NCCCN1CCCC1=O)c1cccc(S(=O)(=O)NCc2ccccc2)c1`, the inhibition was 5.61% (inactive).

As for `O=C(COc1ccccc1)N1CCN=C1SCc1cccc(F)c1`, the inhibition was 4.42% (inactive).

Take `O=C(Nc1ccc(F)cc1)N1CCN(c2ccc(F)cc2)CC1`: the inhibition is -4.2% (inactive).

`O=C(Nc1ccccc1C(=O)N1CCOCC1)c1ccc(CSc2ccccc2)cc1`: the inhibition was 4.67% (inactive).

Consider `COC(=O)N/N=C/c1cn(CCCOc2ccc(C)cc2)c2ccccc12`, for which the inhibition is 19.2% (inactive).

Take `O=C(COC(=O)c1ccc(S(=O)(=O)N2CCc3ccccc3C2)cc1)NC(=O)NCc1ccco1`: the inhibition is -5.65% (inactive).

For `Cc1ccc(CNC(=O)CSc2nnc3c(n2)[nH]c2ccc(F)cc23)cc1`, the inhibition is 3.4% (inactive).

For the compound `CCOC(=O)c1c(C)oc(C)c(C(=O)OCC)c1=O`, the inhibition was -1.33% (inactive).

For `COc1ccc(CN2C3CCCC2CC(NC(=O)c2cccc(F)c2)C3)cc1` (stereo not drawn), the inhibition is 0.56% (inactive).

`Cc1ccccc1NC(=O)c1cc(S(=O)(=O)Nc2cccc(C(=O)O)c2)ccc1Cl`: the inhibition is 2.58% (inactive).

`Cc1nnc(SCC(=O)N(C(C)C)C(C)C)nc1C`: the inhibition is 0.01% (inactive).

Regarding `CCCCc1nc(NCCN)c(C#N)c2c1CSC(C)(C)C2`, the inhibition was 4.91% (inactive).

Regarding `CN(CCOc1ccccc1)C(=O)c1cc(-c2ccco2)nc2ccccc12`, the inhibition is 17.3% (inactive).

For `CCCCN1C(=O)C(=O)N(CC(=O)Nc2cccc(C(C)=O)c2)C1=O`, the inhibition is -0.13% (inactive).

Regarding `Oc1c(Br)cc(/C=N/NC(=S)NCC2CCCO2)cc1Br` (stereo not drawn), the inhibition is 35.5% (active).

For the compound `C=CCN(N=Nc1cccc([N+](=O)[O-])c1)c1cccc([N+](=O)[O-])c1`, the inhibition is 9.93% (inactive).

For the compound `CCCCNC(=O)CCn1c(=O)c2ccccc2n(Cc2cc(C)ccc2C)c1=O`, the inhibition was 1.95% (inactive).

On to `C=C(C)CNC(=S)N/N=C/c1ccccc1OCC(=O)O`, for which the inhibition was 0.9% (inactive).

As to `O=C(COc1ccc(NC(=O)c2ccccc2[N+](=O)[O-])cc1)c1ccc(F)cc1`, the inhibition is 0.54% (inactive).

`COc1ccc(-c2csc(Cc3nc(O)cs3)n2)cc1`: the inhibition is 13% (inactive).

Turning to `CC1(c2ccc3ccccc3c2)NC(=O)N(CC(N)=O)C1=O` (stereo not drawn), the inhibition was 1.23% (inactive).

For `COc1ccc(/C=C2\SC(=S)N(CCC(=O)Nc3cccc(C(=O)O)c3)C2=O)cc1OC`, the inhibition was -14.2% (inactive).

Turning to `CC(=O)Nc1ccc(S(=O)(=O)Nc2cccc(NC(=O)C(C)(C)C)c2)cc1`, the inhibition is 6.07% (inactive).

`Cc1cc(=O)[nH]c(SCc2cccc(F)c2)n1`: the inhibition was -3.14% (inactive).

Consider `C[C@H](CO)N1C[C@H](C)[C@@H](CN(C)C(=O)Nc2ccc3c(c2)OCO3)Oc2c(cccc2N(C)C)C1=O`, for which the inhibition was 3.8% (inactive).

Regarding `CC(Oc1cc2oc(=O)c3c(c2cc1Cl)CCCC3)C(=O)NCc1ccncc1` (stereo not drawn), the inhibition was 7.32% (inactive).

For the compound `CCOC(=O)c1c(C)oc2cc(Br)c(OCC(N)=O)cc12`, the inhibition is -0.28% (inactive).

`CCN(CC)S(=O)(=O)c1ccc(N2CCOCC2)c(NC(=O)C2COc3ccccc3O2)c1` (stereo not drawn): the inhibition is 1.62% (inactive).

As to `Cc1ccc(C(=O)Nc2ccc3c(c2)OCO3)cc1S(=O)(=O)N1CCCCC1`, the inhibition was 14.5% (inactive).

On to `O=C(COC(=O)c1c(Cl)cccc1Cl)Nc1cccc(S(=O)(=O)NC2=NCCCCC2)c1`, for which the inhibition was 0.66% (inactive).

Consider `O=S(=O)(c1ccc(Cl)cc1)c1nc(-c2ccco2)oc1N1CCCCC1`, for which the inhibition was -3.3% (inactive).

For `O=C(Cc1cccs1)N1CCCC(c2nc(-c3ccc(S(=O)(=O)N4CCCC4)cc3)no2)C1` (stereo not drawn), the inhibition is 3.46% (inactive).

In the case of `COc1cc(C2CC(=O)N3CN(Cc4ccccc4)CSC3=C2C#N)ccc1OCc1ccccc1` (stereo not drawn), the inhibition is 35.3% (active).

In the case of `O=c1cc(CN2CCN(S(=O)(=O)/C=C/c3ccccc3)CC2)c2ccc(O)cc2o1`, the inhibition is 2.78% (inactive).

On to `CC(=O)N1CCN(c2ccc(NCc3ccc(C(C)C)cc3)cc2)CC1`, for which the inhibition was 30.8% (active).

As for `CCC(=O)Nc1sc(C(=O)Nc2ccccc2)c(C)c1C(=O)OC`, the inhibition was 50.5% (active).

As for `N#CC1=C(N)Oc2c(ccc3cccnc23)C1c1ccncc1` (stereo not drawn), the inhibition is 11.9% (inactive).

Turning to `Cc1ccc2cc(/C=N/NC(=O)[C@@H]3CCCN3)c(Cl)nc2c1`, the inhibition was 3.82% (inactive).

`Cc1cc(F)ccc1S(=O)(=O)Nc1ncnc2scc(-c3ccc(F)cc3)c12`: the inhibition was 30.3% (active).

Take `CSc1ccc(C(=O)C2CCCN(C(=O)c3ccc(C)nc3)C2)cc1` (stereo not drawn): the inhibition is 5.05% (inactive).

Consider `COc1cnc(-c2ccccn2)nc1Oc1ccc(C(C)(C)C)cc1`, for which the inhibition was 3.59% (inactive).

For `Fc1ccccc1/C=C1\CCCC2=C1Nc1ncnn1C2c1ccccc1F` (stereo not drawn), the inhibition is 14% (inactive).

`CCOC(=O)C(CCOc1cccc(CC)c1)C(=O)OCC`: the inhibition was 5.98% (inactive).

Consider `Cc1ccccc1CS(=O)(=O)CC1(O)CCN(C(=O)c2cccc(C(F)(F)F)c2)CC1`, for which the inhibition is -7.07% (inactive).
